The nature of test [1]: antimalarial activity against Dd2 strain (AID 2302;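 active means growth inhibition above 50% at the single 2 µM test dose, taken to imply half-maximal potency below 2 µM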;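 further: 0% = DMSO untreated growth and 100% = chloroquine plus artemisinin killed control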). The following applies: P. falciparum Dd2 in RBCs, LDH growth readout, 72 h; at 2 µM; hits give high values.
Test [2] is described as follows: human hepatoma cell viability loss – ATP luminescence, cytotoxicity control for P. falciparum antimalarial project, primary screen (AID 2303;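 active means inhibition above 50%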;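 further: 0% = DMSO wells and 100% = digitonin-killed cells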). The settings on record: HepG2 viability, 24-48 h, at 10 µM, hits give high values.
The target in test [3] is L-lactate dehydrogenase (Plasmodium falciparum (isolate CDC / Honduras)) (UniProt Q27743). The experiment in a line: PfLDH activity inhibition – cell lysate, 3D7 strain, counter-screen for P. falciparum growth inhibition project (AID 2304).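 Further: 0% = vehicle and 100% = reference inhibitor.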 The following applies: P. falciparum 3D7 crude extract, LDH APAD/NBT absorbance; at 2 µM; hits give high values.
Test [4] is described as follows: inhibition of 3D7 malaria parasite growth – strain 3D7 (AID 2306).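 Further: 0% = DMSO wells and 100% = chloroquine plus artemisinin control wells.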 The following applies: P. falciparum 3D7 erythrocytic growth, LDH absorbance, 72 h; at 2 µM; hits give high values.
Test [5] has as its target Calcium-dependent protein kinase 1 (Plasmodium falciparum (isolate 3D7)) (UniProt P62344). Nature of the test: PfCDPK1 kinase inhibitors, biochemical, TCAMS library (AID 1159585; cut-off not given, nearly all actives have IC50 up to about 0.98 µM;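 further: inhibitors leave more ATP so luminescence rises with inhibition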). The settings on record: recombinant PfCDPK1, Kinase-Glo ATP depletion luminescence.
The target of test [6] is Plasmodium falciparum protein kinase 6 (PK6, PF3D7_1337100) (UniProt Q8IDW1). The experiment in a line: PfPK6 kinase inhibitors, biochemical, TCAMS library (AID 1159586). The settings on record: recombinant PfPK6, Kinase-Glo ATP depletion luminescence.
The target in test [7] is Protein kinase 7 (PK7), Plasmodium falciparum 3D7 (PF3D7_0213400) (UniProt Q7YTF7). Nature of the test: inhibition of Plasmodium PK7 catalytic activity – biochemical, TCAMS antimalarial set, Kinase-Glo luminescence (AID 1159587). The settings on record: recombinant PfPK7, Kinase-Glo ATP depletion luminescence.
Test [8] has as its target Calcium-dependent protein kinase 4 (Plasmodium falciparum (isolate 3D7)) (UniProt Q8IBS5). The experiment in a line: PfCDPK4 kinase inhibitors, biochemical, TCAMS library (AID 1159588; cut-off not given, nearly all actives have IC50 up to about 0.91 µM). The settings on record: recombinant PfCDPK4, Kinase-Glo ATP depletion luminescence.

From PubChem BioAssay come the findings set out here.

A number with no mark means an inactive call. For some assays here: Results with a measured potency or affinity are listed apart. Active and inactive are the calls of the source. Unless noted, how the calls were made is not given here.

Sequence of L-lactate dehydrogenase (Plasmodium falciparum (isolate CDC / Honduras)) (Q27743 whole entry, looked up): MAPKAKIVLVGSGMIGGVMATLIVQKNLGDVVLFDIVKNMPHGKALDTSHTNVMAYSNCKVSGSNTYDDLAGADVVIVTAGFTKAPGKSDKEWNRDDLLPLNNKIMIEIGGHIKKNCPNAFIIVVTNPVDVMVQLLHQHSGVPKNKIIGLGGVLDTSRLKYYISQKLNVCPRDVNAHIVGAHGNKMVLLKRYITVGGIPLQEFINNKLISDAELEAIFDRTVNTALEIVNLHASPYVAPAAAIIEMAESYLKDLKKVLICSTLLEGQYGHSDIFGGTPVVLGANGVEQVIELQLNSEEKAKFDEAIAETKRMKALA
Sequence of Calcium-dependent protein kinase 1 (Plasmodium falciparum (isolate 3D7)) (P62344 whole entry, looked up): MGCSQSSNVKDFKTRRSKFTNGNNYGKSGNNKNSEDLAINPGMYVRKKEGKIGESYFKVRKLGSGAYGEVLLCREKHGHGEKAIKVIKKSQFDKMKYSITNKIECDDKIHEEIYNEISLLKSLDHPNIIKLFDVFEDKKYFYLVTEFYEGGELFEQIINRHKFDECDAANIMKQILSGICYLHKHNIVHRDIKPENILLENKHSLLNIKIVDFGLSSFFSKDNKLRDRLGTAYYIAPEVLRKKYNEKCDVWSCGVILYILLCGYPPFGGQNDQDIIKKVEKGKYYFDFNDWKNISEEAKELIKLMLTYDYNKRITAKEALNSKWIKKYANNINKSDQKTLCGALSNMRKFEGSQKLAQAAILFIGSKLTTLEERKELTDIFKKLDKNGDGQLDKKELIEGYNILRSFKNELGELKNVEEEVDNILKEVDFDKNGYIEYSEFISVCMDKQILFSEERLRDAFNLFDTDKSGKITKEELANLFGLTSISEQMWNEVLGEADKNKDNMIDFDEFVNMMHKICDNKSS
Sequence of Protein kinase 7 (PK7), Plasmodium falciparum 3D7 (PF3D7_0213400) (Q7YTF7 1-343): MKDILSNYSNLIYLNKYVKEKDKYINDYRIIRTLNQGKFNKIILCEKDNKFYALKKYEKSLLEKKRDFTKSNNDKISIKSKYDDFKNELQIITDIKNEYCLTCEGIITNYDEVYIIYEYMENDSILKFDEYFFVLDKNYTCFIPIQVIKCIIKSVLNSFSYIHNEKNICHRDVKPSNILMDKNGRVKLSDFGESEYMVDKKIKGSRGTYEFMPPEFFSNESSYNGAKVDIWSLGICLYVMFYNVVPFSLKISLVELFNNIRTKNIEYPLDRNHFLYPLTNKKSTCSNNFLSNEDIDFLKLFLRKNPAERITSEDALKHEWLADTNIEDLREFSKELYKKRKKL
Sequence of Calcium-dependent protein kinase 4 (Plasmodium falciparum (isolate 3D7)) (Q8IBS5 whole entry, looked up): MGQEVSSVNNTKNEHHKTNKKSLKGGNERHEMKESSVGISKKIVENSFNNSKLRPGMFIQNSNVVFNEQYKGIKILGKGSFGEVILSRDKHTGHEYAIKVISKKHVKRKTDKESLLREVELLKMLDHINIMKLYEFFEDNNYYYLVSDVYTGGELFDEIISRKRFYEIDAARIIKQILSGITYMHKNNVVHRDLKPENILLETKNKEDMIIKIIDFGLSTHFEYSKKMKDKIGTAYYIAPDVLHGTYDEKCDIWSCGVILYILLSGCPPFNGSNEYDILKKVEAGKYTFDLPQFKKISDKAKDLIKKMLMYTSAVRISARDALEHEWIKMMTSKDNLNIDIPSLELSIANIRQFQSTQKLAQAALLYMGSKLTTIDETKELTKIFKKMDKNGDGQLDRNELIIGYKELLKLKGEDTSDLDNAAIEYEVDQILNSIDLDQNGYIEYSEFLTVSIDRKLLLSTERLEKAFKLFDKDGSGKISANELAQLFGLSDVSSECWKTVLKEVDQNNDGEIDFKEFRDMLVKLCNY
Sequence of Plasmodium falciparum protein kinase 6 (PK6, PF3D7_1337100) (Q8IDW1 1-305): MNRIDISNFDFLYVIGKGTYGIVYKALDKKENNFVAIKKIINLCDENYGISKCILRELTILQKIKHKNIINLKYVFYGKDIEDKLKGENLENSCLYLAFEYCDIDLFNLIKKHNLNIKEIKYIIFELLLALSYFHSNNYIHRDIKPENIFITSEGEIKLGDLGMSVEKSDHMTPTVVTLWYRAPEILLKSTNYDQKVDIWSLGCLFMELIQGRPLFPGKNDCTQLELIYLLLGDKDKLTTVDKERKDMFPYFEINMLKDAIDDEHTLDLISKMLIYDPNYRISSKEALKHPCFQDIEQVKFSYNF

Take `CC1(C)N=C(N)N=C(N)N1c1cccc(I)c1`: the values for the growth inhibition in test [1] and in test [4] were 85% (active) and 95% (active), respectively. The figures for the inhibition in test [2] and in test [3] were 68% (active) and -2%, respectively. In addition, the outcome in test [5], in test [6], in test [7] and in test [8] was inactive.
For `O=C(Nc1ccc(C(F)(F)F)cc1)c1ccc(S(=O)(=O)NC2CCN(CC3CCCCC3)CC2)cc1`, the growth inhibition in test [1] is 20%; in test [4], 101% (active). In addition, the inhibition in test [2] is 30%; in test [3] it was 1%. Also, the outcome in test [5], in test [6], in test [7] and in test [8] was inactive.
As to `Fc1cc(Cl)ccc1Nc1ccnc2cc(-c3ccc(CN4CCSCC4)o3)ccc12`, the figures for the growth inhibition in test [1] and in test [4] were 99% (active) and 100% (active), respectively. For the same molecule, the inhibition is 17% in test [2] and 0% in test [3]. Besides, the outcome in test [5], in test [6], in test [7] and in test [8] was inactive.
In the case of `Oc1ccc(CCNCCCCCCNCCc2ccc(Br)cc2)cc1O`, the figures for the growth inhibition in test [1] and in test [4] were 5% and 99% (active), respectively. Moreover, the values for the inhibition in test [2] and in test [3] were 2% and -2%, respectively. For the same molecule, the outcome in test [5], in test [6], in test [7] and in test [8] was inactive.
`FC(F)(F)c1ccc2nc(-c3ccc(-c4ccc(CNCc5cnn(-c6ccccc6)n5)cc4)s3)[nH]c2c1`: the growth inhibition in test [1] was 89% (active); in test [4] it was 100% (active). The values for the inhibition in test [2] and in test [3] were 27% and -2%, respectively. For the same molecule, the result in test [5], in test [6], in test [7] and in test [8] was inactive.
For `Cc1cc(NCCc2cccc(F)c2)nc(/N=C(\N)Nc2cccc(C(F)(F)F)c2)n1`, the growth inhibition is 99% (active) in test [1] and 102% (active) in test [4]. Also, the inhibition in test [2] is 42%; in test [3], -1%. The result in test [5], in test [6], in test [7] and in test [8] was inactive.
As for `Cc1ccc(CNC(=O)c2cc3c(=O)n4ccccc4nc3n(CCCN3CCOCC3)c2=N)cc1`, the figures for the growth inhibition in test [1] and in test [4] were 5% and 92% (active), respectively. For the same molecule, the inhibition in test [2] was 21%; in test [3], -3%. Moreover, the outcome in test [5], in test [6], in test [7] and in test [8] was inactive.
Consider `CCN(c1ccc(F)cc1)S(=O)(=O)c1cc(Br)cc2c1N(C(=O)C1CC1)CC2`, for which the results for the growth inhibition in test [1] and in test [4] were 79% (active) and 88% (active), respectively. Further, the inhibition in test [2] is -16%; in test [3], 7%. The outcome in test [5], in test [6], in test [7] and in test [8] was inactive.
In the case of `c1ccc(Oc2ccc(Nc3ccnc4ccc(-c5ccccn5)cc34)cc2)cc1`, the growth inhibition in test [1] was 10%; in test [4] it was 80% (active). The inhibition is 4% in test [2] and -5% in test [3]. The outcome in test [5], in test [6], in test [7] and in test [8] was inactive.
In the case of `CCN(CCNS(C)(=O)=O)c1ccc(N)c(C)c1`, the growth inhibition is 11% in test [1] and 91% (active) in test [4]. Moreover, the inhibition in test [2] and in test [3] was -4% each time. Also, the outcome in test [5], in test [6], in test [7] and in test [8] was inactive.
Consider `CS(=O)(=O)CCNCc1cccc(-c2cc3c(Nc4ccc(OCc5cccc(F)c5)c(Cl)c4)ncnc3s2)c1`, for which the results for the growth inhibition in test [1] and in test [4] were 97% (active) and 101% (active), respectively. The inhibition in test [2] was 5%; in test [3], 1%. Further, the outcome in test [5], in test [6], in test [7] and in test [8] was inactive.
In the case of `OC(CNCc1ccccc1OCc1ccccc1)c1cccc(C(F)(F)F)c1` (configuration not stated), the growth inhibition in test [1] and in test [4] was 99% (active) throughout. Moreover, the inhibition is 12% in test [2] and -2% in test [3]. Besides, the result in test [5], in test [6], in test [7] and in test [8] was inactive.
In the case of `CCCC(C)Nc1nc(C)cc(NCCC(=O)Nc2ccccc2)n1` (configuration not stated), the growth inhibition in test [1] was 11%; in test [4], 96% (active). Besides, the figures for the inhibition in test [2] and in test [3] were 12% and -4%, respectively. Besides, the result in test [5], in test [6], in test [7] and in test [8] was inactive.
In the case of `Cc1cc(NC(=O)N=C(N)N)ccc1Cl`, the growth inhibition in test [1] was 15%; in test [4] it was 100% (active). The inhibition in test [2] is 11%; in test [3], 2%. For the same molecule, the result in test [5], in test [6], in test [7] and in test [8] was inactive.
`COc1cc(NC(=O)/C=C/c2cc(F)cc(F)c2F)cc(OCCN2CCC(O)(c3ccccc3)CC2)c1`: the growth inhibition in test [1] was 82% (active); in test [4], 103% (active). For the same molecule, the inhibition in test [2] was 54% (active); in test [3], 6%. Further, the outcome in test [5], in test [6], in test [7] and in test [8] was inactive.
As to `CC1(C)N=C(N)N=C(N)N1OCCCCCOc1ccccc1`, the results for the growth inhibition in test [1] and in test [4] were 97% (active) and 95% (active), respectively. In addition, the inhibition is 61% (active) in test [2] and 4% in test [3]. Also, the outcome in test [5], in test [6], in test [7] and in test [8] was inactive.
As for `Nc1nc(N)c2c(Cc3ccccc3)cccc2n1`, the figures for the growth inhibition in test [1] and in test [4] were 3% and 94% (active), respectively. Besides, the inhibition is 68% (active) in test [2] and -7% in test [3]. Moreover, the outcome in test [5], in test [6], in test [7] and in test [8] was inactive.
Regarding `COc1ccc(-c2cnc(N)c(-c3ccc(O)c(OC)c3)c2)cn1`, the growth inhibition in test [1] is 98% (active); in test [4], 97% (active). Besides, the values for the inhibition in test [2] and in test [3] were 23% and -1%, respectively. Also, the result in test [5], in test [6], in test [7] and in test [8] was inactive.
For `CN(CCO)Cc1ccc(-c2ccc(NS(=O)(=O)c3cccc4cccnc34)cc2)cc1`, the figures for the growth inhibition in test [1] and in test [4] were 84% (active) and 99% (active), respectively. In addition, the results for the inhibition in test [2] and in test [3] were 28% and -1%, respectively. The result in test [5], in test [6], in test [7] and in test [8] was inactive.
